From ChEMBL document CHEMBL3988442, “University of Dundee, Small-Polar-MMV Screening Library” (2021)
About 420 (0.61%) of roughly 69,000 compounds showed an effect of 50% or more. What follows is part of a selection rich in strong results, with near analogues and random picks from the rest.

Molecular target: T1, Histidine--tRNA ligase (Leishmania infantum) (UniProt A4I591)
T1 sequence (whole entry): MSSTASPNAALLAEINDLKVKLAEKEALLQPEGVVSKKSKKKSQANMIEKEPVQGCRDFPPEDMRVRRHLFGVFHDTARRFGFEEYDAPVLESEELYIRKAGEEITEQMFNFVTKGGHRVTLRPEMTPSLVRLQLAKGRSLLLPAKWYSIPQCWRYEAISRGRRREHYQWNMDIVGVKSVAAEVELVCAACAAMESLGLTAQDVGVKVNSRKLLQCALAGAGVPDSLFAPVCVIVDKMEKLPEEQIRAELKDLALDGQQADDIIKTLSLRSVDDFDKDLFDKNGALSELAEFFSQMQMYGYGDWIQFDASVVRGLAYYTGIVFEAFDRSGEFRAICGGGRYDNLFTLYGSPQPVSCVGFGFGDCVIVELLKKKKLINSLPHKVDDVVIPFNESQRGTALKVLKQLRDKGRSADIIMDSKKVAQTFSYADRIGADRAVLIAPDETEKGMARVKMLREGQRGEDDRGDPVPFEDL
Experiment: Leishmania infantum Histidine tRNA synthetase (LdHisRS)
Type: functional
Design: scale not given: in the data most compounds retested in dose-response had high values
Conditions: 30 µM

Structure (SMILES) | Percent Effect [%]
O=C1OCCN1CC(=O)N1C[C@H]2CC[C@@H]1CN(Cc1cscn1)C2 | -18.2
CC(Nc1nc(-c2ccccc2)nc2c1CCNCC2)c1cccnc1 (centres undefined) | 16.4
Cc1ccc(N(C)C2CCN(C(=O)CCc3ccco3)CC2)nn1 | 58.5
Cn1nc2c(cc1=O)CN(Cc1nc(-c3ccsc3)no1)CC2 | 27.6
Cc1nc(CN2C(=O)CC[C@H]3[C@@H]2CCN3C(=O)c2ccsc2)cs1 | 16.5
CN(C)CCO[C@H]1CN(C(=O)c2ccc3c(c2)OCO3)[C@@H]2COC[C@H]12 | 13.7
COCC(=O)N1CC[C@]2(O)CCN(Cc3cccnc3OC)C[C@@H]2C1 | 17.1
CC1CCCN(Cc2coc(-c3cccc(F)c3)n2)C1 (centres undefined) | 13.7
Cc1noc(C)c1CNc1ccc2nc(C3CC3)sc2c1 | 75.9
O=S(=O)(CCCn1cncn1)Cc1cccc(F)c1 | -11.8
Cc1ncc(C(=O)N2CC[C@@]3(O)CCN(C(=O)N(C)C)C[C@H]3C2)cn1 | 10.6
O=C(Cc1cnc(-c2c(Cl)cccc2Cl)s1)N1CCOCC1 | 64.8
COc1ccc(NC(=O)Cn2nc(C)c(C(C)=O)c2C)cc1 | 52.2
O=C1CC(c2ccc(C(=O)O)cc2)c2ncn(-c3ccc(Cl)cc3)c2N1 (centres undefined) | 55
Cn1cccc(NC(=O)NCCOCc2ccccc2)c1=O | 22
CC1=N[C@@]2(CC[C@@H]3CN(S(=O)(=O)N(C)C)C[C@@H]32)C(=O)N1CC(C)C | 9.02
CCCN(C(=O)c1cnccn1)c1nc2c(s1)CCc1c-2cnn1C | 94.8
Cc1ncsc1CN1CC[C@H]2OCC[C@@]2(C(=O)NC(C)C)C1 | -0.971
CS(=O)(=O)NC1CCN(C(=O)c2ccc(F)cc2)CC1 | 28.1
Cc1noc([C@H]2C[C@H]3OCC[C@H]3N(S(=O)(=O)C3CC3)C2)n1 | 13.3
COc1ccsc1C(=O)Nc1cc(Cl)c(=O)n(C)c1 | 103
Cc1cnccc1N1CCCN(C(=O)CCCn2ccnc2C)CC1 | 12.9
O=C(NCCCC(=O)N1CCN(CC2CC2)c2ccccc21)C1CC1 | 11.8

Structure (SMILES) | Percent Effect [%]
Cn1cc(NC(=O)c2ccccn2)cc(Br)c1=O | 15.4
c1ccc2c(c1)CN(c1ncnc3c1CCNC3)CCO2 | 16.1
Cc1ccc(CN2CC[C@H]3[C@H]2CCN3S(C)(=O)=O)s1 | 20
O=C(CSc1ccccc1)N1C[C@H]2CC[C@@H]1CN(Cc1ccncc1)C2 | 12.9
COCCN1CCCn2cnc(CNC(=O)N(C)C)c2C1 | 9.4
O=C(c1ccncc1)N1C[C@@H]2CCN(c3cccnc3)C[C@@H]2C1 | 23.5
Cc1cc(CN2CCc3nn(C)c(=O)cc3C2)on1 | 103
C[C@H](NS(C)(=O)=O)C(=O)NCc1cc(-c2ccco2)n(CC(F)(F)F)n1 | -80
COc1ccc(-n2cc(CCO)cn2)cc1C | 69.6
CN(C)CC(=O)N1CCC2(CCc3ccc(-c4ccncc4)cc32)CC1 | 22.4
O=C(Cc1ccco1)N1C[C@H]2CCC[C@@]2(COCC2CC2)C1 | 20
CN(CC1CCCCO1)c1nc(-c2cccnc2)nc2c1CCNC2 (centres undefined) | 9.95
CCc1ccc2c(C3CN(CC4CCC4)C3)ncn2c1 | 69.8
c1ccc2c(c1)N(CC1CCOC1)CC21CCN(c2cnccn2)CC1 (centres undefined) | 39.1
O=C(c1ccc(F)cc1)N1C[C@@H]2CCN(c3cccnc3)C[C@@H]2C1 | 20.6
CN1CCCC1c1cccc(Cc2ccccc2F)n1 (centres undefined) | 16.7
Cc1ccc(-n2nc(C)c3c2NC(=O)CC3c2cnc(N)s2)cc1 (centres undefined) | 17.3
CCC(C)NS(=O)(=O)c1ccc(/C=C\c2onc(C)c2NC(C)=O)cc1 (centres undefined) | 5.48
Cc1cc(C(=O)N2C[C@@H]3CCCO[C@@H]3[C@H](N(C)C(C)C)C2)c(C)[nH]1 | 11.5
COCc1nc(CNc2cccc(-c3nc(C)c(C)o3)c2)cs1 | 0
CCCN(CCC)C(=O)c1cnn(C)c1C | -4
Cc1nc(C(=O)N2CCN(S(C)(=O)=O)[C@@H]3CS(=O)(=O)C[C@@H]32)cs1 | 18.7
Cc1cc(C(=O)N2C[C@@H]3CN(S(C)(=O)=O)CCO[C@@H]3C2)c(C)o1 | -1.75

Structure (SMILES) | Percent Effect [%]
O=C1[C@H]2CN(C3CCOCC3)C[C@H]2CN1Cc1cccc(F)c1 | 19.7
CC(C)CNC(=O)N1C[C@H]2C[C@H](C(=O)NCc3ccccc3)[C@@H](C1)O2 | 14.6
O=C(c1ccnnc1)N1CCO[C@H]2[C@@H](OCc3cccnc3)CC[C@@H]21 | 25.7
Cc1nc(C)n(CC2CCCN2Cc2nc3ccccc3nc2C)n1 (centres undefined) | 17.6
CCc1ncc2c(n1)CN(Cc1nc(-c3ccccn3)no1)CC2 | 22.7
O=C(c1cncc(N2CCC3(CCCNC3)C2)n1)N1CCCC1 (centres undefined) | 56.7
CN1CCC(O)(CCNC(=O)[C@@]23CNC[C@@H]2CN(C2CCCC2)C3)CC1 | 10.3
Cc1nc(CN(C)CC2CCCN2c2cccnn2)nc2ccccc12 (centres undefined) | 74.4
O=C(c1ccco1)N1CCO[C@@H]2CN(c3ccccc3)CC[C@@H]2C1 | 32
NC(=O)C1CCN(C(=O)Cc2cnc(-c3c(Cl)cccc3Cl)s2)CC1 | 12.1
CN1CCN(c2ccccc2NC(=O)NCCc2ccc(O)cc2)CC1 | 21.5
c1coc(CN2CCO[C@H]3[C@@H](OCC4CC4)CC[C@@H]32)c1 | 9.62
COCCN1C[C@@H]2CCCO[C@@H]2[C@H](NC(=O)c2cnccn2)C1 | 11.3
COCCCN(C)C(=O)Cn1cccc(OC)c1=O | 107
O[C@@]1(CN2CCN(Cc3ccncc3)CC2)CCCN2CCCC[C@@H]21 | 20
CN1CC(NC(=O)CCOc2cccc(Cl)c2)CC1=O (centres undefined) | 4.22
CCOc1ccc2nc(CN3CCC(CNC(C)=O)C3)ccc2c1 (centres undefined) | 37.3
O=c1[nH]nc(CNc2cncc(Br)c2)[nH]1 | 11.1
CNC(=O)[C@@]12CCO[C@@H]1CCN(S(=O)(=O)c1cc(C)cc(C)c1)C2 | 13
COc1ccc(CN2C[C@@H]3OCCN(C)[C@@H]3C2)cc1 | 19.3
CN(C)C(=O)CO[C@H]1CN(Cc2ccc3c(c2)OCO3)[C@@H]2COC[C@H]12 | 13.2
Cc1cccc(C(=O)N2CCn3cnc(COCC4CC4)c3C2)c1 | 34.5
Cn1cccc(NC(=O)COc2ccc(Cl)cc2)c1=O | 34.5
